# PubChem BioAssay (NCATS)
# Inconclusive results are not listed. Entries that show only a call come without a potency. A number with no mark means an inactive call. Active and inactive are the calls of the source. Calls come from the whole dose curve; as a rule, active = well fitted curve in the direction sought with a large enough effect; inconclusive = small, poorly fitted or top-dose-only effect, or another doubt; inactive = no such curve, though single readings can be large; an effect the other way counts as inactive or inconclusive.
# Key:
# [1] = biological target: Cellular tumor antigen p53 (Homo sapiens) (UniProt P04637); assay: Primary qHTS for small molecule compounds that upregulate eGFP-tagged delta133p53alpha (in N-terminal) cells. (AID 2060322); settings: NCI-H358 eGFP-delta133p53alpha fluorescence, 24 h; activation: stronger effect = higher value; note: nearly all actives have a fitted effect of over 75% in size; note: potency is the fitted concentration of half-maximal effect;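 for activation: cells pre-induced with doxycycline then dosed without doxycycline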
# Sequence of Cellular tumor antigen p53 (Homo sapiens) (P04637 whole entry, looked up): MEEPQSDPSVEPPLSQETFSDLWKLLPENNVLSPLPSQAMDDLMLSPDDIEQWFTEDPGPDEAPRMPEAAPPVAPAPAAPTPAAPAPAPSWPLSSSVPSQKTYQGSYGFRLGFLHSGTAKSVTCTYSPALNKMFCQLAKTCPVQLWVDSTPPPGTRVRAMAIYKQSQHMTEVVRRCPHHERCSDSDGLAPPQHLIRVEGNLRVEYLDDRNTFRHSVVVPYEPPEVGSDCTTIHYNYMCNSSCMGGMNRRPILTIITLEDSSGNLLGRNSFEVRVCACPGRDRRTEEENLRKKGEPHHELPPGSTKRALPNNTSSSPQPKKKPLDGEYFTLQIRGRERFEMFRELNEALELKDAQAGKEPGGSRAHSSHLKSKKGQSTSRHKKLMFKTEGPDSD
# How it was run: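 NCI-H358 cells pre-induced 24 h with 10 ng/ml doxycycline for eGFP-delta133p53alpha, plated dox-free and exposed 24 h at 37C to titrated compounds. Fixed, Hoechst-stained; gated GFP peak intensity by laser scanning cytometry, normalized to DMSO (0%) and 57.5 uM 5-azacytidine (100%).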
# [2] = biological target: Aldehyde dehydrogenase, mitochondrial (Homo sapiens) (UniProt P05091); assay: qHTS for Inhibitors of the Aldehyde Dehydrogenase Family (ALDH2) Primary screen (AID 2061308); settings: ALDH2 enzyme inhibition qHTS, 1536-well; series mostly up to 56 µM; note: nearly all actives have a fitted effect of over 55% in size
# [3] = biological target: Retinaldehyde dehydrogenase 3 (Homo sapiens) (UniProt P47895); assay: qHTS for Inhibitors of the Aldehyde Dehydrogenase Family (ALDH1A3) Primary screen (AID 2061315); settings: ALDH inhibition qHTS; series mostly up to 56 µM
Structure (SMILES),activation [1] [%],Potency [2],Potency [3],Potency [1]
CC(=O)O[C@@H]1[C@H]2[C@@H](OC(=O)c3ccccc3)[C@@H](C)C[C@]2(O)[C@H](OC(C)=O)[C@@]2(C)[C@@H]3CC(C)(C)C(=O)[C@]3(OC(C)=O)C[C@@]12C,-15.2,inactive,inactive,–
CC1(C)CC[C@]2(C(=O)O[C@@H]3O[C@H](CO)[C@@H](O)[C@H](O)[C@H]3O)CC[C@]3(C)C(=CCC4[C@@]5(C)C[C@H](O)[C@H](O[C@@H]6OC[C@@H](O)[C@H](O)[C@H]6O)[C@@](C)(CO)C5CC[C@]43C)C2C1 (stereo not given in full),11.6,inactive,inactive,–
C/C=C(/C)C(=O)O[C@H]1C=C(C)C[C@H](OC(=O)c2ccc(O)cc2)C2[C@](O)(C(C)C)CC[C@@]21C (stereo not given in full),-5.34,inactive,inactive,–
C/C=C1/[C@H](O[C@@H]2O[C@H](CO)[C@@H](O)[C@H](O)[C@H]2O)OC=C(C(=O)OC)[C@H]1CC(=O)OCCc1ccc(O)c(O)c1,5.34,inactive,inactive,–
COC(=O)CCc1cc2ccoc2c(OC)c1O[C@@H]1O[C@H](CO)[C@@H](O)[C@H](O)[C@H]1O,-27.7,inactive,inactive,–
CC(C)(C)c1ccc(C(=O)Nc2cn3cc(-n4ccnc4)ccc3n2)cc1,1.79,inactive,inactive,–
COC(=O)C1(O)C(OC(C)=O)CCC2C3(CC(c4ccoc4)OC3=O)C(C)=CCC21C(=O)OC (stereo not given),9.82,inactive,inactive,–
C[C@H](/C=C/[C@@]1(O)[C@H](C)CC(=O)CC1(C)C)O[C@@H]1O[C@H](CO[C@@H]2OC[C@@H](O)[C@H](O)[C@H]2O)[C@@H](O)[C@H](O)[C@H]1O,-6.11,inactive,inactive,–
CCC(C)CC(=O)OC1C(=O)C(CO)=CC(O)C1C(C)C (stereo not given),–,inactive,inactive,23.9 µM (active)
C=C1CCC2C(OC(=O)C2(O)COC(C)=O)C2C(=C)C(O)CC12 (stereo not given),-3.82,inactive,inactive,–
C/C1=C\C[C@]2(C)C(=O)C(O)=C([C@H](C)CO)[C@H]2C/C=C(\C)[C@@H](O)CC/C(C)=C/CC1,-6.11,inactive,inactive,–
CC(O)(CC(=O)O)CC(=O)OCc1ccc(O[C@@H]2O[C@H](CO)[C@@H](O)[C@H](O)[C@H]2O)cc1 (stereo not given in full),-13.7,inactive,inactive,–
O=C(/C=C/c1ccc(O)cc1)OC[C@H]1O[C@H](O[C@@]2(CO)O[C@@H](CO)[C@H](O)[C@H]2O)[C@H](O)[C@@H](O)[C@@H]1O,6.25,inactive,inactive,–
C/C(=C\CCC1(C)C2CC3C(C2)C31C)C(=O)O (stereo not given),5.36,inactive,inactive,–
C[C@@H]1O[C@@H](O[C@H]2[C@H](OC(=O)[C@]34CCC(C)(C)C[C@H]3C3=CCC5[C@@]6(C)C[C@@H](O)[C@@H](O)[C@@](C)(CO)C6[C@H](O)C[C@@]5(C)[C@]3(C)CC4)OC[C@H](O)[C@@H]2O)[C@H](O)[C@H](O)[C@H]1O[C@@H]1OC[C@@H](O)[C@H](O[C@H]2O[C@H](C)[C@@H](O)[C@H](O)[C@@H]2O)[C@H]1O (stereo not given in full),-2.68,inactive,inactive,–
C/C=C(\C)C(=O)OC[C@H]1O[C@H](O[C@H]2O[C@H](CO)[C@@H](O)[C@H](O)[C@H]2O[C@@H]2O[C@H](CO)[C@@H](O)[C@H](O)[C@H]2O)[C@H](O[C@@H]2O[C@H](CO)[C@@H](O)[C@H](O)[C@H]2O)[C@@H](O)[C@@H]1O,-3.82,inactive,inactive,–
C/C=C(\C)C(=O)OCC1OC(OCC2OC(OC3(CO)OC(CO)C(O)C3O)C(O)C(O)C2O)C(O)C(O)C1O (stereo not given),-9.16,inactive,inactive,–
CC(C)C(O)(CO)CCO[C@@H]1O[C@H](CO[C@H]2OC[C@](O)(CO)[C@H]2O)[C@@H](O)[C@H](O)[C@H]1O (stereo not given in full),-13,inactive,inactive,–
NC[C@H]1CCC[C@@H](CNC(=O)[C@@H](Cc2c[nH]c3ccccc23)NC(=O)N2CCC3(C=Cc4ccccc43)CC2)C1,3,inactive,inactive,–
Cc1nc2c(C(F)(F)F)cccc2nc1-c1ccc(-c2cccc(S(C)(=O)=O)c2)cc1,-2.68,inactive,inactive,–
